The values below come from the supplement of paper PMC10681739.

In experiment [1] the target is T1, ETS1 (UniProt P14921).
T1 sequence: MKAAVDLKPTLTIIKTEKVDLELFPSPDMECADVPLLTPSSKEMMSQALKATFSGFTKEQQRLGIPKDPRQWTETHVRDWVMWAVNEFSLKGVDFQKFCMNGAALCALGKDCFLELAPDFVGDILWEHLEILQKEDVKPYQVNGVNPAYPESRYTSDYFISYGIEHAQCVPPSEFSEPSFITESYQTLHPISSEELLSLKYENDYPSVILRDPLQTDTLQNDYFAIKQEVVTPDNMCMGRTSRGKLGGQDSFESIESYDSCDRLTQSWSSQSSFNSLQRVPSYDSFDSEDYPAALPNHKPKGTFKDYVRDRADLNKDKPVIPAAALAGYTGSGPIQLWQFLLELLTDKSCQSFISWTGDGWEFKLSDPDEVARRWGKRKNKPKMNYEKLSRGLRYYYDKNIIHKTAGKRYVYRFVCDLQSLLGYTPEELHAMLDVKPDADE
The experiment in a line: ETS1 binding intensity (PBM fluorescence), ETS1 alone (arbitrary fluorescence units); higher = stronger binding. The conditions noted are these: ETS1 concentration 1 nM; RUNX1 concentration 0 nM.

Experiment [2] deals with RUNX1 (UniProt Q01196). The experiment can be described thus: RUNX1 binding intensity (PBM fluorescence), RUNX1 alone (arbitrary fluorescence units); higher = stronger binding. The conditions noted are these: RUNX1 concentration 2 nM; ETS1 concentration 0 nM. Here is the method: (§1)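 Cooperative gcPBM on 36-bp genomic probes with neighbouring ETS1 and RUNX1 sites. Recombinant human RUNX1 (2 nM) was incubated alone or with ETS1 (25 nM) and detected with anti-RUNX1 antibody plus Alexa488 secondary. Values are medians over 4 replicate spots; the RUNX1+ETS1 data were normalised to the RUNX1-only data. The probes sit in constant array flanks that are not printed.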
Sequence of RUNX1 (Q01196 whole entry): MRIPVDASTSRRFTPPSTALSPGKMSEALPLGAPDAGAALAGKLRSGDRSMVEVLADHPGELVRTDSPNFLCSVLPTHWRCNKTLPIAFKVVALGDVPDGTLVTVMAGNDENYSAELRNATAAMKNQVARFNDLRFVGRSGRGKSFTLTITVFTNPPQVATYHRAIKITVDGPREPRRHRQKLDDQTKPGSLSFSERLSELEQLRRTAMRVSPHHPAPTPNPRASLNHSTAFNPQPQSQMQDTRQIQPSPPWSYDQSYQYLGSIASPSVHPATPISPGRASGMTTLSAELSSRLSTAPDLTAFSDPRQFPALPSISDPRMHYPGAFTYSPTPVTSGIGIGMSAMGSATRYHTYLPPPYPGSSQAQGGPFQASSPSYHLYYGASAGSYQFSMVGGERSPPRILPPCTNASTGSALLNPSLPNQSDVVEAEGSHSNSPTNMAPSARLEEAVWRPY

Experiment [3] concerns the target T1, ETS1. The experiment can be described thus: ETS1 binding intensity (PBM fluorescence) in presence of RUNX1, normalised to ETS1-only experiment (arbitrary fluorescence units); higher = stronger binding. The conditions noted are these: ETS1 concentration 1 nM; RUNX1 concentration 25 nM.
In experiment [4] the target is RUNX1 (UniProt Q01196). The experiment can be described thus: RUNX1 binding intensity (PBM fluorescence) in presence of ETS1, normalised to RUNX1-only experiment (arbitrary fluorescence units); higher = stronger binding. The conditions noted are these: RUNX1 concentration 2 nM; ETS1 concentration 25 nM. Here is the method:
as §1
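Throughout, for RUNX1 binding intensity (PBM fluorescence) in presence of ETS1, normalised to RUNX1-only experiment: Full-length recombinant human ETS1 or RUNX1 bound to double-stranded 36-bp genomic probes on microarrays, detected by protein-specific primary antibody and Alexa488 secondary, spot fluorescence as median of four replicate spots.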
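Throughout, for RUNX1 binding intensity (PBM fluorescence), RUNX1 alone: Full-length recombinant human RUNX1 bound to double-stranded 36-bp genomic probes on a high-density microarray, scored as Alexa488 fluorescence per spot via anti-RUNX1 antibody, median of four replicate spots.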

On to ACTCCTCCCGCTTCCGCTGCCGCAGCCGGTCGTAAC, for which the figures for the ETS1 binding intensity with ETS1 [1] and with ETS1 [3] were 1280 and 1680, respectively. Besides, the RUNX1 binding intensity stood at 1310 with RUNX1 [2] and 3470 with RUNX1 [4].
The like results for CCCTTCGCTTCCGCTCCGCGTTCCCACAATGCAGTG were, in that order, 884, 1090, 1600 and 3700.
Regarding CACCTGCGGAAGTCACAGGGAAGCCACAGAGAGATG, the ETS1 binding intensity stood at 849 with ETS1 [1] and 1160 with ETS1 [3]. Besides, the RUNX1 binding intensity in the experiment with RUNX1 [4] came to 1080.
In the case of GAAATCACATCCTTTTGCAAAACCACAGGTGTTTTG, the ETS1 binding intensity was 409 with ETS1 [1] and 1500 with ETS1 [3]. Also, the values for the RUNX1 binding intensity with RUNX1 [2] and with RUNX1 [4] were 1320 and 3340, respectively.
On to AACCTGCAGACTTCCTGCCATGTGACCACAGGGTCT, for which the ETS1 binding intensity amounted to 901 in the experiment with ETS1 [1] and 3140 in the experiment with ETS1 [3]. The RUNX1 binding intensity in the experiment with RUNX1 [4] was 2160.
With TTACGACACTTCCGGCGACGCCCCGCAGCCTTCACC, the ETS1 binding intensity is 2890 with ETS1 [1] and 2740 with ETS1 [3]. Also, in the experiment with RUNX1 [4], the RUNX1 binding intensity is 1880.
In the case of CGATTCCGGAGACAGGCCCCACCGTGCGGTAAACTG, the figures for the ETS1 binding intensity in the experiment with ETS1 [1] and in the experiment with ETS1 [3] were 550 and 810, respectively. Besides, the RUNX1 binding intensity with RUNX1 [2] was found to be 835; with RUNX1 [4], 931.
As for CCTCGGTTCGGAAACGGCGAAAGCAAACCGCAAGGA, the results for the ETS1 binding intensity with ETS1 [1] and with ETS1 [3] were 478 and 3890, respectively. The RUNX1 binding intensity with RUNX1 [4] is 3120.
In the case of GATGCTTGTTCAGGATGCGGTTTCTTGCAGCAAGTT, the ETS1 binding intensity turned out to be 674 with ETS1 [1] and 2380 with ETS1 [3]. The RUNX1 binding intensity with RUNX1 [2] stood at 3420; in the experiment with RUNX1 [4] it was 5090.
In the case of GTCTTAGGTCGGAAGTCTGTGGTCCCTGTTCACATG, the ETS1 binding intensity stood at 796 in the experiment with ETS1 [1] and 910 in the experiment with ETS1 [3]. Also, in the experiment with RUNX1 [4], the RUNX1 binding intensity was found to be 953.
On to AGGCCCGGATACCCGCCCCCAAAACCGCGTCCACAA, for which the values for the ETS1 binding intensity in the experiment with ETS1 [1] and in the experiment with ETS1 [3] were 523 and 1050, respectively. The results for the RUNX1 binding intensity with RUNX1 [2] and in the experiment with RUNX1 [4] were 1040 and 1090, respectively.
For the sequence TTGCTTTATCACTTCCTGTTTGAGGTTTATATCCAT, the ETS1 binding intensity is 5630 with ETS1 [1] and 9450 with ETS1 [3]. Moreover, the RUNX1 binding intensity was determined as 1590 with RUNX1 [2] and 3160 with RUNX1 [4].
The like results for TGTCTCTGCCGCCGGAAACCGCGCCGTAGATCATGC were, in that order, 5360, 7800, 945 and 1420.
For GGAGGCGGAAGTGGAGGTTGTTGTGGCTCCGAGGGC the same measures were 1940, 1950, 727 and 1100.
